Screens from PubChem.
KB-3-1 cytotox = kills parental KB-3-1 adenocarcinoma cells | Potency, µM (highest dose often 46.1 µM), hits mostly cytotoxic | KB-3-1 viability, CellTiter-Glo ATP luminescence, 72 h | hit rate 1.4% among 400,000; further: nearly all actives have a fitted effect of over 60% in size
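72 h, 37 °C compound treatment of KB-3-1 parental cells; CellTiter-Glo added, 10 min, luminescence read. Data corrected against DMSO-only plates and normalized before curve fitting.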
ATXN2 expr inh = ATXN2 expression inhibition | Potency, µM (highest dose often 57 µM), hits mostly inhibitors | HEK-293 ATXN2-luciferase reporter, luminescence, 24 h | hit rate 0.72% among 360,000; further: nearly all actives have a fitted effect of over 55% in size
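ATXN2-luciferase reporter cells (luciferase flanked by upstream and downstream ATXN2 gene portions) were treated 24 h at 37 °C with compounds at up to 57 uM. SteadyGlo luminescence gave expression; GF-AFC fluorescence gave viability.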
TGFb SMAD3 inh = TGF-b pathway inhibition | HepG2 CAGA-GFP TGF-b/SMAD3 reporter, GFP fluorescence, 18 h; TGF-beta stimulated, 500 pg/mL final | Potency, µM (top dose mostly 46.1 µM), usual class: inhibitors | hit rate 1.2% among 410,000; further: nearly all actives have a fitted effect of over 65% in size
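Inhibition was scored as loss of TGF-beta-induced (500 pg/mL final, 18 hours, 37 degrees C) GFP in HEPG2 cells carrying a CAGA-GFP reporter, in DMEM with 1% FBS. Well GFP was summed per cell; Activity was normalised to unstimulated and stimulated DMSO wells, then concentration-response fitting.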
HepG2 viability = kills HepG2 cells in TGF-b inhibitor counter-screen; HepG2 CAGA-GFP viability, ATP luminescence, 18 h; Potency, µM (titrated, usually from 46.1 µM), hits mostly cytotoxic; hit rate 0.76% among 410,000
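CellTiter-Glo luminescence gave cytotoxicity after 18 hours at 37 degrees C. The cells were HepG2 CAGA-GFP in 1% FBS DMEM, stimulated with 500 pg/mL TGF-beta after compound addition. %Activity was normalised to no-cell wells (complete cell-killing) and DMSO (no toxicity), and curves were fitted and classified.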
KB-V1 MDR tox = KB-V1 MDR subline cytotoxicity | KB-V1 MDR cells viability, CellTiter-Glo, 72 h | hit rate 3.4% among 400,000 | Potency, µM (doses to about 46.1 µM), usual class: cytotoxic; further: nearly all actives have a fitted effect of over 60% in size
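Cells of the MDR subline KB-V1 are plated, dosed with compound at multiple concentrations, and incubated 72 h at 37 degrees C; CellTiter-Glo is then added and luminescence read after 10 min.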
ATXN viability = viability counter-screen for ATXN expression inhibitors. S2 cells (HEK-293 line with an ATXN2-luciferase reporter) viability, CellTiter-Fluor protease fluorescence, 24 h. AID 651635. hit rate 0.49% among 400,000. Potency, µM (top dose mostly 56.7 µM), most hits filed as cytotoxic; further: nearly all actives have a fitted effect of over 40% in size
A number is an active result; 0 = inactive; ? = inconclusive; - = not tested or not shown; ! = a repeat was not active. The list is not random: actives were taken first. Their share in the collection is about 5.9%. The call rests on the fitted dose curve; in most records, active means well fitted curve in the direction sought with a large enough effect; inconclusive means small, poorly fitted or top-dose-only effect, or another doubt; inactive means no such curve, though single readings can be large; an effect the other way counts as inactive or inconclusive.

SMILES	KB-3-1 cytotox	ATXN2 expr inh	TGFb SMAD3 inh	HepG2 viability	KB-V1 MDR tox	ATXN viability
CCOc1ccc(Br)cc1S(=O)(=O)Nc1ccc(NC(=O)c2ccccc2C)cc1	0	0	0	0	0	0
COc1ccc(NC2=C(C(C)=O)C(c3ccccc3)C(C(C)=O)C(C)(O)C2)cc1 (stereo not drawn)	?	0	0	0	0	0
Cc1cccc(N2CCN(C(=O)c3sc4nc5n(c(=O)c4c3C)CCC5)CC2C)c1 (stereo not drawn)	0	-	?	0	0	-
O=C(Cn1cnc2c(cnn2-c2ccc(F)cc2)c1=O)N1CCN(c2ccccc2F)CC1	0	0	0	0	3.7µM	0
O=C(/C(N=Nc1cccc(C(F)(F)F)c1)=C(/O)c1cccs1)C(F)(F)F	?	?	13µM	0	?	?
CCOc1ccc(C(=O)c2oc3ccccc3c2NC(=O)c2cc(-c3ccc(C)cc3)on2)cc1	0	0	0	0	0	0
C(=N\n1cnnc1)/c1ccc2c(c1)OCO2	0	0	?	0	0	0
O=C(c1csc(Nc2ccccc2Cl)n1)N1CCCC1	0	0	0	0	21µM	0
O=C(Cc1ccccc1)Nc1ccc(NC(=O)c2cccs2)cc1Cl	0	0	0	0	0	0
O=C(/C=C/c1ccccc1Cl)Nc1nc(-c2cccs2)ns1	-	-	?	0	-	-
COc1ccc(Cn2c(C(=O)O)c(CNCc3ccco3)c3ccc(C)cc32)cc1	?	0	0	0	0	7.9µM
O=[N+]([O-])c1ccc(S(=O)(=O)N2CCN(Cc3c[nH]c4ccccc34)CC2)cc1	0	0	0	0	21µM	0
COC(=O)C1=CN(c2ccc3c(c2)OCO3)C(N)=C(C#N)C1c1cccc(F)c1 (stereo not drawn)	2.31µM	-	-	-	3.66µM	-
O=C(CNCC1CCCCC1)Nc1ccc(OC(F)(F)F)cc1	0	0	16µM	0	0	0
O=C(CCCCn1c(=O)c2ccccc2n(Cc2ccc(Cl)cc2)c1=O)NCc1ccco1	15µM	0	0	0	4.6µM	0
Cc1ccc(N(CC(=O)NCC(O)c2ccccc2)S(=O)(=O)c2ccc(C)cc2)cc1 (stereo not drawn)	0	0	0	0	0	0
O=C(C[C@H]1C[C@H](C(=O)N2CCOCC2)[C@@]2(CCC3CCCC3)c3[nH]c4cc(-c5ccco5)ccc4c3CCN2C1=O)NCc1cccc(C(F)(F)F)c1	?	0	?	0	16µM	?
CC#CCC(C)[C@H](O)/C=C/[C@@H]1[C@H]2c3cccc(CCCC(=O)O)c3O[C@H]2C[C@H]1O (stereo partly drawn)	-	-	-	-	-	0
CC(NCc1ccc(F)cc1)C(=O)Nc1cc(S(=O)(=O)N2CCCCC2)ccc1Cl (stereo not drawn)	?	0	?	0	16.4µM	0
Cc1ccc2ccc(C(Nc3ccccc3)c3ccc(F)cc3)c(O)c2n1 (stereo not drawn)	0	-	-	-	?	-
O=C(Nc1nc(-c2ccc3c(c2)OCCO3)cs1)c1ccc(S(=O)(=O)N2CCCCC2)cc1	?	0	?	0	8.2µM	0
CC(C)c1ccc(N=c2c([N+](=O)[O-])nn(-c3ccc4c(c3)OCCO4)n2O)cc1	0	0	0	0	0	?
Nc1nc(NCC2CCCO2)nc(Nc2ccccc2)c1[N+](=O)[O-] (stereo not drawn)	0	0	0	0	10µM	0
CN1CCN(c2ccc(NC(=O)c3ccc(-c4ccc(Cl)cc4)o3)cc2)CC1	?	?	?	16µM	?	-
COc1ccc(-c2cc3nc(C)c(CCC(=O)NCc4ccco4)c(C)n3n2)c(OC)c1	0	0	0	0	4.6µM	0
SMILES	KB-3-1 cytotox	ATXN2 expr inh	TGFb SMAD3 inh	HepG2 viability	KB-V1 MDR tox	ATXN viability
Cn1c(CSc2ccccc2)c(C#N)c2ccccc21	0	0	0	0	16.4µM	0
O=C(C1CCCN(Cc2ccccc2)C1)N1CCc2ccccc2C1 (stereo not drawn)	0	0	0	0	23.1µM	0
COc1cccc(-c2sc3ccccc3c2-c2ccc(OCCN3CCCC3)cc2)c1	?	28µM	?	20µM	?	?
COCCN(CC(=O)Nc1ccccc1C(F)(F)F)C(=O)/C=C/c1cc(Cl)c2c(c1)OCO2	0	-	0	0	0	0
COC(=O)CN1C(=O)CSc2ccc(S(=O)(=O)N3CCOCC3)cc21	-	-	0	0	-	-
CCN1C(=O)c2ccc(C(=O)NCc3ccco3)cc2C1=O	0	0	0	0	0	0.16µM
Cc1cc(C)n(-c2cccc(C(=O)NCC3Cc4cccc(-c5cccnc5)c4O3)c2)n1 (stereo not drawn)	-	-	-	-	-	0
COc1ccc(CCN2C(=O)COc3ccccc3C2C(=O)Nc2c(C)cccc2C)cc1OC (stereo not drawn)	0	0	-	-	0	0
COc1cc(-c2ncc3ccccn23)cc(OC)c1OC	0	0	0	0	15µM	0
COc1cc(C(Nc2ccccn2)c2ccc3ccc(C)nc3c2O)cc(OC)c1O (stereo not drawn)	?	?	?	0	16.4µM	-
CN(C)c1nc(NCc2ccccc2)nc(SCC(=O)Nc2ccc(Cl)c(Cl)c2)n1	0	?	?	0	7.3µM	?
CC1CCC(C(C)C)C(OC(=O)CSc2nccc(=O)[nH]2)C1 (stereo not drawn)	0	0	0	0	0	0
Cc1cc(=O)[nH]c(N/N=C/c2ccccn2)n1	?	?	?	0	?	0
Cc1ccc(OCCCCNC(C)(C)C)c([N+](=O)[O-])c1	0	0	0	0	23µM	0
COc1cccc(/C=N/Nc2nnc(C)n2N)c1O	0	0	7.94µM	0	0	0
CC(=O)c1c(C(C)=O)c(C)n(Cc2ccccc2)c1C	0	0	0	0	21µM	0
COC(=O)C1=CN(c2ccc(OC)cc2)C(N)=C(C#N)C1c1ccc(OC)cc1 (stereo not drawn)	0	-	-	-	0	-
O=C(CCSCc1ccccc1Cl)N1CCN(c2cccc(Cl)c2)CC1	0	0	?	0	21µM!	?
COc1ccc(OC)c(C2CC(=O)c3c([nH]c(C(=O)OCC4CCCCC4)c3C)C2)c1 (stereo not drawn)	0	0	0	0	0	0
Cc1csc2nc(O)c(C(=O)NCCCN3CCCC3=O)c(=O)n12	0	0	0	0	18µM	0
O=S1(=O)N[C@@H](Cc2ccccc2)COc2ccc(Cl)cc21	0	0	0	0	0	0
COc1cc(-c2n[nH]c(=S)n2-c2cccc(C(F)(F)F)c2)cc(OC)c1OC	0	0	?	0	23µM	0
COc1ccccc1C1CC(=O)Nc2cc3c(cc21)OCCO3 (stereo not drawn)	?	0	?	0	5.8µM	?
CCOC(=O)C1CCCN(C(=O)c2ccc3c(c2)N(Cc2ccccc2)C(=O)c2ccccc2S3(=O)=O)C1 (stereo not drawn)	-	-	-	0	-	-
Cc1nc(C)c2c(=O)cc(-c3ccccc3)[nH]c2n1	7.1µM	0	0	0	3.2µM	0
CCC(=O)NC(=S)Nc1cccc(Cl)c1N1CCCCC1	?	0	14µM	0	0	0
COc1ccc(Nc2nnc(-c3ccc(C)c(S(=O)(=O)N4CCN(C)CC4)c3)c3ccccc23)cc1	?	?	14µM	0	0	?
